Reference: PubChem BioAssay (EPA / NIEHS)
Active and inactive are the calls of the source. How the source made its calls: active means hit-call score of the fitted dose curve at least 0.9, where 1 is the maximum; inactive means score below 0.9.

Experiment: APR_HepG2_MicrotubuleCSK_72hr: Apredica 72-hour HepG2 Assay for Microtubule CSK Stabilty (AID 2282919)
Details: HepG2 microtubule cytoskeleton, high-content imaging, actives raise or lower the signal
Method: APR_HepG2_72hr is a cell-based, multiplexed-readout assay that uses HepG2, a human liver cell line, with measurements taken at 72 hours after chemical dosing in a 384-well plate.APR_HepG2_MicrotubuleCSK_72hr is one of 10 assay component(s) measured or calculated from the APR_HepG2_72hr assay. It is designed to make measurements of protein conformation, a form of conformation reporter, as detected with fluorescence intensity signals by HCS Fluorescent Imaging technology.Data from the assay component APR_HepG2_MicrotubuleCSK_72hr was analyzed into 1 assay endpoint. This assay endpoint, APR_HepG2_MicrotubuleCSK_72hr, was analyzed with bidirectional fitting relative to DMSO as the negative control and baseline of activity. Using a type of conformation reporter, measures of protein for gain or loss-of-signal activity can be used to understand the signaling at the cellular-level. Furthermore, this assay endpoint can be referred to as a primary readout, because this assay has produced multiple assay endpoints where this one serves a signaling function. To generalize the intended target to other relatable targets, this assay endpoint is annotated to the cell morphology intended target family, where the subfamily is cell conformation.
Cells were treated with dimethyl sulfoxide (DMSO) as a solvent control at a final concentration of 0.5% v/v or with compounds in DMSO with a resulting final DMSO concentration of 0.5% v/v. Compound treatment was done at concentrations of 0.39, 0.78, 1.56, 3.12, 6.24, 12.5, 25, 50, 100, and 200 uM in duplicate on each plate. Cells were treated with compounds for 1, 24, or 72 hr. Carbonyl […] m-chloro-phenylhydrazone (CCCP) and taxol were used as positive controls for mitochondrial function and cytoskeletal stability, respectively; DMSO served as the negative control for this experiment. Cells were fixed by the direct addition of 50 uL formaldehyde in Hank's Balanced Salt Solution (HBSS) to a final concentration of 3.7%. After incubation in the fixation medium for 30 min at room temperature (293-298 K), cells were rinsed twice with HBSS and treated with cell permeabilization buffer (16 uL of 0.5% Triton X-100) for 10 min at room temperature (293-298 K) before labeling. For mitochondrial membrane potential and mitochondrial measurements, pre-fixed cells were incubated with 50 uL of MitoTracker Red CMXRos (Invitrogen) at a concentration of 250 nM for 30 min before fixation. In the remaining cases, post-fixed cells were labeled by incubation with a multiplexed mixture of primary antibodies in HBSS for 60 min at room temperature (293-298 K) to detect immunoreactivity of c-Jun (1:500), phospho-histone H3 (1:100), phospho-histone H2A.x (1:200), p53 (1:400), alpha-tubulin (1:200) and Hoechst 33342 (2 ug/mL). Cells were labeled for multiplexed imaging on two separate plates: a) Hoechst 33342, MitoTracker Red, phospho-histone H3, and alpha-tubulin, and b) Hoechst 33342, phospho-histone H2A.x, and c-Jun. A final rinse with HBSS (50 uL) was performed before analysis. The primary and secondary antibodies for the proteins were phospho-histone H3 (rabbit anti-phospho-histone H3 and FITC-donkey anti-rabbit IgG), phospho-histone H2A.x (mouse anti-phospho-histone H2A.x and FITC-donkey anti-mouse IgG), c-Jun (rabbit anti-phospho-c-Jun and Cy3-donkey anti-rabbit IgG), p53 (sheep anti-p53 and Cy5-donkey anti-sheep IgG), alpha-tubulin (mouse anti-alpha-tubulin and Cy5-donkey anti-mouse IgG). These antibodies are available as the CellCiphr HepG2 assay kit (Millipore).Digital images of each well were captured using a Cellomics ArrayScan VTI (Thermo Scientific Cellomics) (0.8 NA objective, 0.63x optical coupler, and XF-93 filter set) at 20x magnification. The images were acquired using the autofocus feature of the ArrayScan instrument, which entails the following steps. First, the camera focuses on channel 1 (Hoechst 33342), where nuclei are identified. Second, a Z offset of 1 um is used for capturing mitochondria (MitoTracker Red). […]

Compound | AC50 | outcome
CCN(CC)C(=O)c1cc(S(=O)(=O)Cc2ccccc2)c(N2CCC(c3ccccc3)CC2)cc1N(CC)CCN(C)C | 7.7 µM (active) | –
c1ccc2ccccc2c1 | – | inactive
O=C1O[C@H]([C@@H](O)CO)C(O)=C1O | – | inactive
COc1ccc2cc(S(=O)(=O)N[C@H](CC(=O)N[C@H](Cc3ccc(CN4[C@H](C)CCC[C@@H]4C)cc3)C(=O)N(C)C(C)C)c3ccc4c(c3)OCO4)ccc2c1 | – | inactive
c1ccc2n[nH]nc2c1 | – | inactive
CO[C@H]1/C=C/O[C@@]2(C)Oc3c(C)c(O)c4c(O)c(c(/C=N/N5CCN(C)CC5)c(O)c4c3C2=O)NC(=O)/C(C)=C\C=C\[C@H](C)[C@H](O)[C@@H](C)[C@@H](O)[C@@H](C)[C@H](OC(C)=O)[C@@H]1C | – | inactive
CN(C)c1ccc(C(=C2C=CC(=[N+](C)C)C=C2)c2ccc(N(C)C)cc2)cc1 | 12.4 µM (active) | –
Cc1ccc(C(C)C)cc1 | – | inactive
CCN(Cc1cccnc1)C(=O)c1cccc(Cl)c1[C@]1(C)C(=O)N(Cc2ccc(OC)cc2OC)c2ccc(Cl)cc21 | – | inactive
CC[C@@H]1C[C@H](N(Cc2cc(C(F)(F)F)cc(C(F)(F)F)c2)C(C)=O)c2cc(C(F)(F)F)ccc2N1C(=O)OC(C)C | – | inactive
CCCC(=O)OCCC(C)C | – | inactive
CC(C)(C)c1csc(-c2cc3cc(OCc4ccccc4CC(=O)O)ccc3o2)n1 | – | inactive
CCCCCCCCOC(=O)c1cc(O)c(O)c(O)c1 | – | inactive
O=c1ccc2ccccc2o1 | – | inactive
Oc1ccc2ccccc2c1 | – | inactive
O=C1c2ccccc2C(=O)N1CCc1noc(-c2ccc(CN3CCCCCC3)s2)n1 | – | inactive
CN1C(=O)N(c2ccccc2Br)Cc2cnc(Nc3ccc4c(c3)OCC(CO)O4)nc21 (stereo not given) | – | inactive
CC[C@H](NC(=O)c1cc(F)ccc1NS(=O)(=O)c1cccc2cccnc12)c1ccccc1 | – | inactive
O=C(O)c1ccccc1-n1cc(C(=O)O)c(=O)c2cc(Nc3c(F)cc(F)cc3Cl)c(Cl)cc21 | – | inactive
CCCCCCCCCCCC[N+](C)(C)C | – | inactive

Compound | AC50 | outcome
O=C(O)Cc1cc(I)c(Oc2ccc(O)c(I)c2)c(I)c1 | – | inactive
CCCCCCCCCCCCO | – | inactive
COc1cccc([C@H](O)C2CCN(CCc3ccc(F)cc3)CC2)c1OC | 103 µM (active) | –
O=C1CCC(C2CCCCC2)CC1 | – | inactive
Oc1ccccc1 | – | inactive
CCCCCCCCCCCO | – | inactive
COc1cc(C(=O)NC2CCN(C)CC2)ccc1Nc1ncc2c(n1)N(C1CCCC1)CC(F)(F)C(=O)N2C | – | inactive
CN(C)C(=O)C1(N2CCCCC2)CCN(CC[C@@]2(c3ccc(Cl)c(Cl)c3)CN(C(=O)c3ccccc3)CCO2)CC1 | – | inactive
Cc1occc1C(=O)Nc1ccc(C(=O)N2CCC(F)(F)/C(=C\C(=O)N3CCC(N4CCCCC4)CC3)c3ccccc32)cc1 | – | inactive
CCO[Si](CCCNC(N)=O)(OCC)OCC | – | inactive
C[C@]12CC[C@@H]3c4ccc(O)cc4CC[C@H]3[C@@H]1CCC2=O | – | inactive
CC1(C)NC(=O)N(c2ccc([N+](=O)[O-])c(C(F)(F)F)c2)C1=O | – | inactive
NC(=O)c1nc(-c2cccc(-c3cc(F)ccc3OCC(F)(F)C(F)(F)F)c2)n[nH]1 | – | inactive
O=CCCCC=O | – | inactive
O=C=NCCCCCCN=C=O | – | inactive
O=C(O)Cn1c(=O)n(Cc2ccc(Br)cc2F)c(=O)c2ccc(Cl)cc21 | – | inactive
CC(=O)N1CCN(c2ccc(OC[C@H]3CO[C@](Cn4ccnc4)(c4ccc(Cl)cc4Cl)O3)cc2)CC1 | – | inactive
CN1C(=O)CC[C@H]1c1cccnc1 | – | inactive
Cc1cc2c(cc1C(F)(F)F)N(C(=O)Nc1ccc(Oc3cccnc3C)nc1)CC2 | 38.4 µM (active) | –
CCCCCCCCCC(=O)O | – | inactive
